ChEMBL document CHEMBL3433997, “St. Jude Leishmania screening dataset” (2016)

Experiments:
Format in all cases: functional
[1] = biological target: Solute carrier family 2, facilitated glucose transporter member 1 (Homo sapiens) (UniProt P11166); experiment: ST_JUDE_LEISH: Cytotoxicity at 2uM final concentration against transgenic Leishmania Mexicana promastigotes LmGLUT1 that are glucose transport deficient and complemented with the human glucose transporter GLUT1. Activity is measured by DNA content using SYBR green in vitro
Solute carrier family 2, facilitated glucose transporter member 1 (Homo sapiens), sequence (P11166 whole entry): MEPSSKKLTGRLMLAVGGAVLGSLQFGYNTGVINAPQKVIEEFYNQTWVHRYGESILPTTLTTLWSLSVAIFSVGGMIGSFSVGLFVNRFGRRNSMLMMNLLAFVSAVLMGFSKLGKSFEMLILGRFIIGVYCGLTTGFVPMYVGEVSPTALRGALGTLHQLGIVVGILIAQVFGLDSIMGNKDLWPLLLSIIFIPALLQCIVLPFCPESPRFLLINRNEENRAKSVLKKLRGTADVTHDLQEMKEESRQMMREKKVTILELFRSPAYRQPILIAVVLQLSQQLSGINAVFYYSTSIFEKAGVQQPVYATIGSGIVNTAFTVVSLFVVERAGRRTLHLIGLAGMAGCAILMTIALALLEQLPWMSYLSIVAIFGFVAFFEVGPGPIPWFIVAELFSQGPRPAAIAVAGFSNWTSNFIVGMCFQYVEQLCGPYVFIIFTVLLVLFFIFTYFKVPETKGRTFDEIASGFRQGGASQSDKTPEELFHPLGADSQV

[2] = biological target: Hexose transporter 1 (Plasmodium falciparum) (UniProt O97467); experiment: ST_JUDE_LEISH: Cytotoxicity at 2uM final concentration against transgenic Leishmania Mexicana promastigotes LmPfHT that are glucose transport deficient and complemented with the Plasmodium falciparum hexose transporter. Activity is measured by DNA content using SYBR green in vitro
[3] = biological target: Glucose transporter (Leishmania mexicana) (UniProt O61059); experiment: ST_JUDE_LEISH: Cytotoxicity at 2uM final concentration against transgenic Leishmania Mexicana promastigotes LmGT2 that are glucose transport deficient and complemented with the L. Mexicana glucose transporter 2. Activity is measured by DNA content using SYBR green in vitro

Row | SMILES | inhibition [1] | inhibition [2] | inhibition [3]
1 | N=C(N)NCCCN(Cc1ccccc1)c1ccccc1 | 3.87% | 2.61% | 1.89%
2 | Cc1cccc(CC(=N)NCCCCCCNC(=N)Cc2cccc(C)c2)c1 | 0.27% | 0.31% | -2.06%
3 | CC12CCC(=O)N1C(C(=O)Nc1cccc(C(=O)Nc3cccc(C(F)(F)F)c3)c1)CS2 (stereo unspecified) | 5.52% | 6.47% | 6.41%
4 | COc1ccc2nccc([C@@H](O)CN3CCC(NC(=O)/C=C/c4ccc(Cl)c(C(F)(F)F)c4)CC3)c2c1 | 5% | 4.74% | -1.23%
5 | COc1cc(Cc2cnc(N)nc2N)c2ccsc2c1OC | 4.16% | 3.31% | 1.58%
6 | CN1CCN(C(C(=O)NCc2cc(Cl)cc(Cl)c2)c2ccccc2-c2ccsc2)CC1 (stereo unspecified) | 4.67% | 5.51% | 4.6%
7 | Cc1cccc2nc(-c3cccc(-c4cccc(NC(=O)CC5NC(=O)c6ccccc65)c4)c3)[nH]c12 (stereo unspecified) | 0.82% | 1.34% | 3.21%
8 | Cn1nc(-c2ccc(NC(=O)Nc3cc(C(F)(F)F)ccc3F)cc2)c2cnc(NCCCCN3CCCC3)nc21 | 3.73% | 4.39% | 4.25%
9 | CN1CCN(c2ccnc3ccc(NC(=O)Nc4cccc5c(-c6ccncc6)cccc45)cc23)CC1 | -0.27% | -0.42% | 0.32%
10 | CC(C)CNCc1ccc(-c2cccc(CN(CCN(C)C)C(=O)NCCc3ccccc3)c2)cc1 | -0.22% | 1.83% | 0.23%
11 | COC(=O)c1cccc(NC(=O)NCCNc2ccnc(Nc3ccc(F)cc3)n2)c1 | 4.31% | 3.02% | 2.45%
12 | CC1(C)NC(N)=NC(=N)N1OCCNCc1ccc(Cl)cc1 | 4.58% | 4.01% | 3.92%
